The results in this text go back to PubChem BioAssay (EPA / NIEHS).

Each structure is given as a SMILES string. Results filed as inconclusive are left out. Activity calls are given as the source filed them. The calls were made as follows: active = hit-call score of the fitted dose curve at least 0.9, where 1 is the maximum; inconclusive = response in the unintended direction; inactive = score below 0.9.

D(1A) dopamine receptor (Homo sapiens), sequence (P21728 whole entry, looked up): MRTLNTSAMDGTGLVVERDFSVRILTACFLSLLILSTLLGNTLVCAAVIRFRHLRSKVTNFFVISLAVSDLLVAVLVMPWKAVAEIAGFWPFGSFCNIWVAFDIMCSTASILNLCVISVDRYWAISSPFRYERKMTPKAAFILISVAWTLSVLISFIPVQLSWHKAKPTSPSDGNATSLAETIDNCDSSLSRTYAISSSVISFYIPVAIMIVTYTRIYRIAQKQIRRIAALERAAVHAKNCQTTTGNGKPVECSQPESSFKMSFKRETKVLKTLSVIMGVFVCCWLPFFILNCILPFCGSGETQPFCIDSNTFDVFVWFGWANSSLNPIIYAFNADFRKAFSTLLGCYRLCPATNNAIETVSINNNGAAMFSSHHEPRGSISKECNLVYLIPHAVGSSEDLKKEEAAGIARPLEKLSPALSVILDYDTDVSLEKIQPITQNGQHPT

This assay deals with D(1A) dopamine receptor (Homo sapiens) (UniProt P21728). In words: NVS_GPCR_hDRD1: NovaScreen (NVS) G Protein-Coupled Receptor Assay for human Dopamine Receptor D1 (DRD1) (AID 2283269). As to the method:
NVS_GPCR_hDRD1 is a biochemical, single-readout assay that uses extracted gene-proteins from HEK293 in a cell-free assay. Measurements were taken 1 hour after chemical dosing in a 96-well plate.NVS_GPCR_hDRD1 is one of one assay component(s) measured or calculated from the NVS_GPCR_hDRD1 assay. It is designed to make measurements of radioligand binding, a form of binding reporter, as detected with scintillation counting signals by Filter-based radiodetection technology.Data from the assay component NVS_GPCR_hDRD1 was analyzed into 1 assay endpoint. This assay endpoint, NVS_GPCR_hDRD1, was analyzed in the positive analysis fitting direction relative to DMSO as the negative control and baseline of activity. Using a type of binding reporter, loss-of-signal activity can be used to understand changes in the binding as they relate to the gene DRD1. Furthermore, this assay endpoint can be referred to as a primary readout, because the performed assay has only produced 1 assay endpoint. To generalize the intended target to other relatable targets, this assay endpoint is annotated to the gpcr intended target family, where the subfamily is rhodopsin-like receptor.
Binding assays used specific radioligands (tritiated, iodinated) with non-radioactive competitive displacement ligands in agonist or antagonist protocols (as indicated) and various reference compounds and inhibitors to titrate specific binding to receptors and transporters. Most enzyme assays (CYPs, kinases, phosphatases, proteases, HDACs) used recombinant protein and specific substrates (fluorescence mostly, some colorimetric and radioactive) and inhibitors, followed by a biochemical separation of substrate and product. All assays for the biochemical HTS were initially run in duplicate at a single concentration (10 uM for CYP450 assays and 25 uM for all others). […] Each assay was run with positive and negative controls, and concurrent controls on every plate. The follow-up (secondary) screen tested active chemical-pairs in concentration series, as well as a few additional assays not tested in the primary screen, some selected negative inactives, and several cases re-run in the concentration series for confirmatory purposes.
For `CCCCCCCCCCCCCCCC(=O)OC/C=C(C)/C=C/C=C(C)/C=C/C1=C(C)CCCC1(C)C`, the AC50 (commonly the concentration at which the activity in the assay is half-maximal) is 34.7 µM (active).

Turning to `CCOC(=O)CN`, the call was inactive.

Consider `C[C@@H]1CCN(C(=O)[C@H](CCCN=C(N)N)NS(=O)(=O)c2cccc3c2NC[C@H](C)C3)[C@@H](C(=O)O)C1`, for which the AC50 is 17 µM (active).

As to `CC(C)(N=C=O)c1cccc(C(C)(C)N=C=O)c1`, the concentration at half-maximal activity (AC50) was 43.7 µM (active).

On to `C=CCOC(=O)CCCCCC`, for which the outcome was inactive.

For the molecule `CCCCOCC`, the molecule was called inactive.

Regarding `CN(c1nccc(=O)[nH]1)C1CCN(c2nc3ccccc3n2Cc2ccc(F)cc2)CC1`, the molecule was classed as inactive.

As to `COCCc1ccc(OCC(O)CNC(C)C)cc1` (configuration not stated), the molecule was called inactive.

For the molecule `CCCCSCCCC`, the molecule was called inactive.

Regarding `ClC(c1ccccc1)(c1ccccc1)c1ccccc1`, the result was inactive.

Take `CCC1CCCCC1`: the call was inactive.

As for `CN(C)C(=S)SC(=S)N(C)C`, the AC50 was 30.8 µM (active).
